According to article PMC7819943, “Rice protein-binding microarrays: a tool to detect cis-acting elements near promoter regions in rice”:
In all, about 39,000 sequences were measured (“fluorescence intensity (a.u.)”: median about 4,300, highest 2% from about 39,000 on). The sample as a whole holds a higher share of the highest values than the screen did.

Target: T1, OsSMF1 (Oryza sativa, UniProt Q6ZLB0 1-436)
T1 sequence: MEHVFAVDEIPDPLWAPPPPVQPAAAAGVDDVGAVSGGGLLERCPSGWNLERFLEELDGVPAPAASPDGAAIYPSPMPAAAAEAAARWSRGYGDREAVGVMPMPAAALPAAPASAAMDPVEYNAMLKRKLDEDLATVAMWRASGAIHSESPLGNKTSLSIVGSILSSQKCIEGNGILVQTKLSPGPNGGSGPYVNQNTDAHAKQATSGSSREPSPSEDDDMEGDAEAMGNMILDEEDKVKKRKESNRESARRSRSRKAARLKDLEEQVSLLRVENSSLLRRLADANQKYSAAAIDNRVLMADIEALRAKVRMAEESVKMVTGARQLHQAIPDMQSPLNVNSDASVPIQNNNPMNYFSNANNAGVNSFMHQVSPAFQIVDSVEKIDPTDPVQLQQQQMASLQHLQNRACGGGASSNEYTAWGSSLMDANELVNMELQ
Experiment: protein-binding microarray (RPBM); PBS, 2% BSA, 51.3 ng/ul salmon testes DNA, 50 uM zinc acetate, 200 nM TF, 25 C, 1 h; high values mean tight binding
Conditions: protein: recombinant; tags: N-terminal polyhistidine and DsRed monomer fusion (pET32a); chain copies: 2; label: CyDye5-dUTP incorporated in the synthesized complementary strand; 3' TTTTT single-stranded linker to array surface; dsDNA, one strand shown
Procedure, shortened: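 Per-feature fluorescence intensity (arbitrary units), read on an Axon 4000B scanner, is the binding signal. Transcription factors carrying an N-terminal polyhistidine tag and DsRed fusion were expressed in E. coli BL21-CodonPlus and purified on Ni–NTA. A custom Agilent array, made double-stranded by primer extension with Cy5-dUTP and blocked with 2% BSA, was incubated with 200 nM protein in PBS, 2% BSA, salmon testes DNA and 50 µM zinc acetate at 25 °C for 1 h and then washed.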

Row | Sequence | binding signal
1 | TTACTAGTACATTTAATATATTTATTTAATGTATTTGTATCGGAGTCACCTAGTGCAG | 3140 fluorescence intensity (a.u.)
2 | ACGCGCTCGCCTCGCGTCATCGGATCAAATGGTGGAGGCGCGGAGTCACCTAGTGCAG | 3970 fluorescence intensity (a.u.)
3 | CTGTATTCATTAGGGTGGGACTGTATACTATAGTTATTATCGGAGTCACCTAGTGCAG | 3190 fluorescence intensity (a.u.)
4 | CTACTAATAAGGCGTGTTATTATTGGTCATCAATGGCGTCCGGAGTCACCTAGTGCAG | 3300 fluorescence intensity (a.u.)
5 | TGAGCTGCTTTTACACGTTGCTTTATTGACACTTGTTCACCGGAGTCACCTAGTGCAG | 45500 fluorescence intensity (a.u.)
6 | AAATAAATAGGGAATTTAACCTTGCCACGTCACCGATCCGCGGAGTCACCTAGTGCAG | 48100 fluorescence intensity (a.u.)
7 | CGGCAGCCACCTCCCCACTCCATCCTCTCGTCCCCTTTTACGGAGTCACCTAGTGCAG | 3870 fluorescence intensity (a.u.)
8 | TCCTTGATCCTTTATTTGATATTTGTTTAGATATATAATTCGGAGTCACCTAGTGCAG | 37900 fluorescence intensity (a.u.)
9 | GATCAAATTGCCACGTAAGCGCCACGTCAATGCCATGTCACGGAGTCACCTAGTGCAG | 48000 fluorescence intensity (a.u.)
10 | CGCGGCACGGGGAGACGACACGTCGGATGGTTGGCAGGAGCGGAGTCACCTAGTGCAG | 16400 fluorescence intensity (a.u.)
11 | CGTCCGGCGTCGGCGTGGACGGGTCGGCGCGGCGCCCCACCGGAGTCACCTAGTGCAG | 3650 fluorescence intensity (a.u.)
12 | AGCAAAATCTACGCGATGACGCCACGTGACATGACATCGCCGGAGTCACCTAGTGCAG | 5840 fluorescence intensity (a.u.)
13 | TTAATTCTAATGCCACTTAAGCGCAACGTCAACACCACGTCGGAGTCACCTAGTGCAG | 18200 fluorescence intensity (a.u.)
14 | CATCTATCATATAACAACAACACAATGACACAACACTGGACGGAGTCACCTAGTGCAG | 4510 fluorescence intensity (a.u.)
15 | GAAATCTAATTTTATCCACGAGACTATAGTGAGCCTACTCCGGAGTCACCTAGTGCAG | 39700 fluorescence intensity (a.u.)
16 | AAGCTAGTACAAGATGCGAAATGTCGTCAGATTCAGAGATCGGAGTCACCTAGTGCAG | 3580 fluorescence intensity (a.u.)
17 | CATCAAACAACCAGTTTCTTAGGATGTCTTTTAACCGTGACGGAGTCACCTAGTGCAG | 23200 fluorescence intensity (a.u.)
18 | CGGCTTCCCGACGGTGGCGGCGCACGTGGGCGAGGCTGAGCGGAGTCACCTAGTGCAG | 3800 fluorescence intensity (a.u.)
19 | GAAAATTTGAGCAAAATTTAGTTGAATTTGAACAAATATTCGGAGTCACCTAGTGCAG | 6670 fluorescence intensity (a.u.)
20 | TTGCACATGCTGATTATTACATATTGCTACGTCCTTTTGCCGGAGTCACCTAGTGCAG | 3230 fluorescence intensity (a.u.)
21 | TGGCTCCCACGTTAACTTAGCCGCCACGTCAGCTAAAACCCGGAGTCACCTAGTGCAG | 46600 fluorescence intensity (a.u.)
22 | TAAAATTATTATATTTTATAAGAAAGGTAACAAGTAAACACGGAGTCACCTAGTGCAG | 28600 fluorescence intensity (a.u.)

Row | Sequence | binding signal
23 | TAAGTGGACCTATAGGTGCACACGTGGGGAGAGGGGCGTGCGGAGTCACCTAGTGCAG | 5690 fluorescence intensity (a.u.)
24 | TCTGCAAGCACCAACGAGAAGCCACAAATGTTCACATCACCGGAGTCACCTAGTGCAG | 3610 fluorescence intensity (a.u.)
25 | AAAGGCACAGCAGGATGAAGATCTTGAAATGTTTCTTTGGCGGAGTCACCTAGTGCAG | 6510 fluorescence intensity (a.u.)
26 | AGTTAATGGAGGAGCCACCGCCACGTAAGTGCCACGTAGGCGGAGTCACCTAGTGCAG | 56200 fluorescence intensity (a.u.)
27 | GAATAGTAACAATTAGTTTTGTGAATTTTGTGAAATACGCCGGAGTCACCTAGTGCAG | 52300 fluorescence intensity (a.u.)
28 | CTTTGCCACGGCGGTCTCTCGTCCTCTTCCTCCTCTCCGCCGGAGTCACCTAGTGCAG | 4190 fluorescence intensity (a.u.)
29 | TTTTACATGATTGGATGACAAAGCCTATTTCGTTTTGTTGCGGAGTCACCTAGTGCAG | 5400 fluorescence intensity (a.u.)
30 | CCCACCACACACCCGGCCCCACATGTCATCCACCCATCCACGGAGTCACCTAGTGCAG | 4500 fluorescence intensity (a.u.)
31 | AGGGCGCTTTTGGCTGACATGGCGCCTACGTGGCTTGTTTCGGAGTCACCTAGTGCAG | 28100 fluorescence intensity (a.u.)
32 | ATATAGCATGTCAAGATATTTGGGTGATATGTACTATGTACGGAGTCACCTAGTGCAG | 4580 fluorescence intensity (a.u.)
33 | GCGGAGGCCGCCGGCTGACGTGGCTCCCAACGGCCGGGAGCGGAGTCACCTAGTGCAG | 21200 fluorescence intensity (a.u.)
34 | CGCCATGGGCGAGGCGGTGAAGGGGCCAGTGGTGGTGACGCGGAGTCACCTAGTGCAG | 4250 fluorescence intensity (a.u.)
35 | CCAGCATCGCCGGCAGATCCACGTCGAGCATCGCGGCAGGCGGAGTCACCTAGTGCAG | 5190 fluorescence intensity (a.u.)
36 | CATCCTAACGGATTATTCTCTCAACCCCACGAACCATTCACGGAGTCACCTAGTGCAG | 19200 fluorescence intensity (a.u.)
37 | TTAGCCCTTCCTCTCCTGCTTCCGCCCTTCCATGGCAATGCGGAGTCACCTAGTGCAG | 46700 fluorescence intensity (a.u.)
38 | AATATTTACATTACTAAATTAGTTTTATTAAATTAATAATCGGAGTCACCTAGTGCAG | 19800 fluorescence intensity (a.u.)
39 | CAAGGCGGCCCAACCATCTTCGAAATGCGGCCCATGACGACGGAGTCACCTAGTGCAG | 39100 fluorescence intensity (a.u.)
40 | GTTGAATTCTGTGCGTGTAAGCAGACCTGCATTGCCGTCGCGGAGTCACCTAGTGCAG | 3170 fluorescence intensity (a.u.)
41 | GCACCTCGTTAGGCTTCATGGTCATGGCTCGTCGCTGACGCGGAGTCACCTAGTGCAG | 6120 fluorescence intensity (a.u.)
42 | ATCTGTCTTTGTTTGAAATCAGATTGGTTCAAAACAAGCGCGGAGTCACCTAGTGCAG | 21900 fluorescence intensity (a.u.)
43 | TGCTTCCCCTGTTCTGATCACCTGCGCACACGGGTGCTCACGGAGTCACCTAGTGCAG | 49200 fluorescence intensity (a.u.)
44 | AGAAATCAACTTCAAACCTTTATTCTCAACATCAGGAGATCGGAGTCACCTAGTGCAG | 26000 fluorescence intensity (a.u.)
